# Assay results taken from PubChem BioAssay (NCATS).
# Several values for one entry are separate records, joined by “and”; a condition that tells them apart may be missing. Equal entries are not always repeated. Values without a mark were called inactive. Results filed as inconclusive are left out. Activity calls are given as the source filed them. Unless noted, calls come from the whole dose curve; as a rule, active = well fitted inhibition curve with a large enough effect; inconclusive = small, poorly fitted or top-dose-only effect; inactive = flat fitted curve, though single readings scatter. Where a SMILES comes first, the peptide text is derived from it. Bridges are numbered along the chain shown (N, C = ends). [ ]: non-standard residue; d: D form. The star is where a group is joined. Dab(CH2SO3H) = N[C@@H](CCNCS(=O)(=O)O)C(=O)O; X3 = CC[C@@H](C)CCCCC(=O)*; Dab = NCC[C@H](N)C(=O)O
# Columns and labels:
# [1] = Drug repurposing screens with cells derived from glioblastoma tumor samples (AID 1345199); settings: GBM patient neurospheres viability, ATP luminescence, 48 h; note: nearly all actives have a fitted effect of over 40% in size; note: potency is the fitted concentration of half-maximal effect; for activity, negative = cell killing: % is set by controls: 0 for no effect and ±100 for the full control effect
# Procedure, shortened: (§1)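 Four patient lines of CD133+ GBM neurospheres were screened at several concentrations; hits were retested in those lines plus three slower-growing GBM lines, using 48-hour treatment and ATP-based viability.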
# [2] = test system: astro; assay: as above; settings: viability, ATP luminescence, 48 h; series mostly up to 45.9 µM
# Procedure, shortened: as §1
# [3] = qHTS assay for small molecule activators of the human pregnane X receptor (PXR) signaling pathway (AID 720659; call rule not given here; note: 0% is about no effect); settings: DPX-2 HepG2 CYP3A4-luciferase, 24 h; series mostly up to 92.3 µM
# [4] = biological target: Nuclear receptor subfamily 1 group I member 2 (Rattus norvegicus) (UniProt Q9R1A7); assay: qHTS assay for small molecule activators of the rat pregnane X receptor (rPXR) signaling pathway (AID 651751; call rule not given here; note: 0% is about no effect); settings: rPXR reporter cells, luciferase (One-Glo), 24 h
# [5] = at 45.9 µM (top of the series), tumour line B
# [6] = at 45.9 µM (top of the series), tumour line D
# [7] = at 46 µM (top of the series), tumour line A
# [8] = at 46.1 µM (top of the series), tumour line C
# [9] = at 20 µM (top of the series), tumour line C
# [10] = at 21.2 µM (top of the series), tumour line B
# [11] = at 21.2 µM (top of the series), tumour line D
# [12] = at 21.3 µM (top of the series), tumour line A
# Sequence of Nuclear receptor subfamily 1 group I member 2 (Rattus norvegicus) (Q9R1A7 whole entry, looked up): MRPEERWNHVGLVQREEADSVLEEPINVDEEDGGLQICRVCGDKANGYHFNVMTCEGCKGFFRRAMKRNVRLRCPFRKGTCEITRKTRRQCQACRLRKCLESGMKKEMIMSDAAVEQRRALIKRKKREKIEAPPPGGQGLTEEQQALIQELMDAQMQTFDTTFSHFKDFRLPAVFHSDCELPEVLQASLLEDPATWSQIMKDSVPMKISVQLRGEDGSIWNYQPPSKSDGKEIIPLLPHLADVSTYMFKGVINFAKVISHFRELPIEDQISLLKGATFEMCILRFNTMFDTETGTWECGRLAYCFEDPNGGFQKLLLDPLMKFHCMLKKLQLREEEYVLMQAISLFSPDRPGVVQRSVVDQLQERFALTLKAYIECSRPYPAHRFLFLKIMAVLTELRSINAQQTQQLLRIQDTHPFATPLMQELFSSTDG
compound,measurement,setting,value
CNc1cc(OC)c(C(=O)N[C@H]2CCN(Cc3ccccc3)[C@H]2C)cc1Cl,"activity, negative = cell killing",[1]; [5],-17.5%
same,Potency,[1]; tumour line A,7.08 µM (active)
same,Potency,[1]; tumour line D,20 µM (active)
same,Potency,[2],inactive
CCCC(=O)Nc1ncnc2c1ncn2[C@@H]1O[C@@H]2COP(=O)(O)O[C@H]2[C@H]1OC(=O)CCC,"activity, negative = cell killing",[1]; [5],-14.5%
same,"activity, negative = cell killing",[1]; [6],-5%
same,"activity, negative = cell killing",[1]; [7],-18.2%
same,"activity, negative = cell killing",[1]; [8],-13.8%
same,Potency,[2],inactive
CO[C@H]1C=CO[C@@]2(C)Oc3c(C)c(O)c4c(O)c(c5c(c4c3C2=O)=NC2(CCN(CC(C)C)CC2)N=5)NC(=O)/C(C)=C\C=C/[C@H](C)[C@H](O)[C@@H](C)[C@@H](O)[C@@H](C)[C@H](OC(C)=O)[C@@H]1C,"activity, negative = cell killing",[1]; [5],-14.2%
same,"activity, negative = cell killing",[1]; [8],33.4%
same,Potency,[1]; tumour line A,10 µM (active)
same,Potency,[2],inactive
Nc1ccn([C@H]2CS[C@@H](CO)O2)c(=O)n1,"activity, negative = cell killing",[1]; [5],-4.08%
same,"activity, negative = cell killing",[1]; [6],8.01%
same,"activity, negative = cell killing",[1]; [7],-14.1%
same,"activity, negative = cell killing",[1]; [8],0.221%
same,Potency,[2],inactive
same,outcome,[3],inactive
CC(O)CO (configuration not stated),"activity, negative = cell killing",[1]; [5],0.179%
same,"activity, negative = cell killing",[1]; [6],10.5%
same,"activity, negative = cell killing",[1]; [7],-19.9%
same,"activity, negative = cell killing",[1]; [8],-8.89%
same,max response,[4],-2.73% and 0.891%
same,outcome,[3],inactive
CC1=CCC(C(C)(C)O)CC1 (configuration not stated),"activity, negative = cell killing",[1]; [5],-2.21%
same,"activity, negative = cell killing",[1]; [6],-4.36%
same,"activity, negative = cell killing",[1]; [7],-13.1%
same,"activity, negative = cell killing",[1]; [8],-3.81%
same,Potency,[2],inactive
same,max response,[4],-0.27%
same,outcome,[3],inactive
CC(=O)Oc1c(C)cc(OCC(O)CNC(C)C)c(C)c1C (configuration not stated),"activity, negative = cell killing",[1]; [5],-11.9%
same,"activity, negative = cell killing",[1]; [6],5.15%
same,"activity, negative = cell killing",[1]; [8],13.3%
same,Potency,[2],inactive
CC[N+](C)(C)Cc1ccccc1Br,"activity, negative = cell killing",[1]; [9],-2.45%
same,"activity, negative = cell killing",[1]; [10],0.866%
same,"activity, negative = cell killing",[1]; [11],-1.19%
same,"activity, negative = cell killing",[1]; [12],-11%
same,Potency,[2],inactive
IC(I)I,"activity, negative = cell killing",[1]; [5],-9.98%
same,"activity, negative = cell killing",[1]; [6],-13.1%
same,"activity, negative = cell killing",[1]; [7],-9.65%
same,"activity, negative = cell killing",[1]; [8],2.5%
same,Potency,[2],inactive
same,max response,[4],0.127% and 1.54%
same,outcome,[3],inactive
CCOC(C)=O,"activity, negative = cell killing",[1]; [5],-6.99%
same,"activity, negative = cell killing",[1]; [6],-8.33%
same,"activity, negative = cell killing",[1]; [7],-18.3%
same,"activity, negative = cell killing",[1]; [8],2.8%
same,Potency,[2],inactive
same,outcome,[3],inactive
O=C(O)c1cc(O)c2c(c1)[O][Bi][O]2,"activity, negative = cell killing",[1]; [5],-11.9%
same,"activity, negative = cell killing",[1]; [6],-5.77%
same,"activity, negative = cell killing",[1]; [7],-19.4%
same,"activity, negative = cell killing",[1]; [8],3.44%
same,Potency,[2],inactive
CC[C@H]1OC(=O)[C@H](C)[C@@H](O[C@H]2C[C@@](C)(OC)[C@@H](O)[C@H](C)O2)[C@H](C)[C@@H](O[C@@H]2O[C@H](C)C[C@H](N(C)C)[C@H]2O)[C@](C)(O)C[C@@H](C)/C(=N\OCOCCOC)[C@H](C)[C@@H](O)[C@]1(C)O,"activity, negative = cell killing",[1]; [9],-5.57%
same,"activity, negative = cell killing",[1]; [10],-9.58%
same,"activity, negative = cell killing",[1]; [11],-24%
same,"activity, negative = cell killing",[1]; [12],-24.2%
same,Potency,[2],inactive
Cc1c(C)c2c(c(C)c1O)CC[C@@](C)(CCC[C@H](C)CCC[C@H](C)CCCC(C)C)O2,"activity, negative = cell killing",[1]; [5],-3.57% and 0.952%
same,"activity, negative = cell killing",[1]; [6],-15.8% and 5.62%
same,"activity, negative = cell killing",[1]; [7],-28.9%
same,"activity, negative = cell killing",[1]; [8],-17.8% and 12.9%
same,Potency,[2],inactive
Nc1ncnc2c1ncn2[C@@H]1O[C@H](COP(=O)(O)OP(=O)(O)OP(=O)(O)O)[C@@H](O)[C@H]1O,"activity, negative = cell killing",[1]; [5],15.4%
same,"activity, negative = cell killing",[1]; [6],-9.21%
same,"activity, negative = cell killing",[1]; [7],-1.48%
same,"activity, negative = cell killing",[1]; [8],38.9%
same,Potency,[2],inactive
CC1=C(/C=C/C(C)=C/C=C/C(C)=C/C=C/C=C(C)/C=C/C=C(C)/C=C/C2=C(C)CCCC2(C)C)C(C)(C)CCC1,"activity, negative = cell killing",[1]; [5],-10.1%
same,"activity, negative = cell killing",[1]; [6],-14.5%
same,"activity, negative = cell killing",[1]; [7],-34.5%
same,"activity, negative = cell killing",[1]; [8],5.35%
same,Potency,[2],inactive
CCCCCCCC(=O)O,"activity, negative = cell killing",[1]; [5],-7.1%
same,"activity, negative = cell killing",[1]; [6],-17.5%
same,"activity, negative = cell killing",[1]; [7],-22.2%
same,"activity, negative = cell killing",[1]; [8],-13.3%
same,Potency,[2],inactive
same,max response,[4],2.58% and -1.34%
same,outcome,[3],inactive
O=S(=O)(O)O,"activity, negative = cell killing",[1]; [5],3.03%
same,"activity, negative = cell killing",[1]; [6],-20.1%
same,"activity, negative = cell killing",[1]; [7],-0.209%
same,"activity, negative = cell killing",[1]; [8],-1.26%
same,Potency,[2],inactive
CN1C(=O)CN2CCc3ccccc3C2c2cc(Cl)ccc21 (configuration not stated),"activity, negative = cell killing",[1]; [5],-19.8%
same,"activity, negative = cell killing",[1]; [6],-13.4%
same,"activity, negative = cell killing",[1]; [7],-22.5%
same,"activity, negative = cell killing",[1]; [8],-33.9%
same,Potency,[2],inactive
O=C(O)CCC(=O)C(=O)O,"activity, negative = cell killing",[1]; [5],-7.95%
same,"activity, negative = cell killing",[1]; [6],2.23%
same,"activity, negative = cell killing",[1]; [7],-23.8%
same,"activity, negative = cell killing",[1]; [8],3.09%
same,Potency,[2],inactive
same,max response,[4],0.868%
same,outcome,[3],inactive
CCCCCCCCCCCCCCCCCCOP(=O)([O-])OC1CC[N+](C)(C)CC1,"activity, negative = cell killing",[1]; [9],-12.3%
same,"activity, negative = cell killing",[1]; [10],-9.9%
same,"activity, negative = cell killing",[1]; [11],-6.99%
same,Potency,[2],inactive
CC1(C)S[C@@H]2[C@H](NC(=O)[C@@H](NC(=O)N3CCNC3=O)c3ccccc3)C(=O)N2[C@H]1C(=O)O,"activity, negative = cell killing",[1]; [9],-8.8%
same,"activity, negative = cell killing",[1]; [10],-3.93%
same,"activity, negative = cell killing",[1]; [11],-6.96%
same,"activity, negative = cell killing",[1]; [12],-17.7%
same,Potency,[2],inactive
C[C@@H]1[C@H](O)[C@@H](C)/C=C/C=C\C=C\C=C\C=C\C=C\C=C\[C@H](O[C@@H]2O[C@H](C)[C@@H](O)[C@H](N)[C@@H]2O)C[C@@H]2O[C@](O)(C[C@@H](O)C[C@@H](O)[C@H](O)CC[C@@H](O)C[C@@H](O)CC(=O)O[C@H]1C)C[C@H](O)[C@H]2C(=O)O (stereo in doubt),"activity, negative = cell killing",[1]; [5],-6.2%
same,"activity, negative = cell killing",[1]; [6],-9.92%
same,"activity, negative = cell killing",[1]; [7],-13.6%
same,"activity, negative = cell killing",[1]; [8],-5.87%
same,Potency,[2],inactive
C[C@]12O[C@H](C[C@]1(O)CO)n1c3ccccc3c3c4c(c5c6ccccc6n2c5c31)CNC4=O,"activity, negative = cell killing",[1]; [8],-97.6%
same,Potency,[1]; tumour line A,7.08 µM (active)
same,Potency,[1]; tumour line B,4.47 µM (active)
same,Potency,[1]; tumour line D,3.16 µM (active)
same,Potency,[2],0.447 µM (active)
O=C(O)CN(CCN(CC(=O)O)CC(=O)O)CC(=O)O,"activity, negative = cell killing",[1]; [5],-9.39%
same,"activity, negative = cell killing",[1]; [6],-15%
same,"activity, negative = cell killing",[1]; [7],-14.7%
same,"activity, negative = cell killing",[1]; [8],-16.4%
same,max response,[4],0.191% and 7.12%
CCC(=O)O[C@@H]1CC(=O)O[C@H](C)C/C=C/C=C/[C@H](O)[C@H](C)C[C@H](CC=O)[C@H](O[C@@H]2O[C@H](C)[C@@H](O[C@H]3C[C@@](C)(O)[C@@H](OC(=O)CC)[C@H](C)O3)[C@H](N(C)C)[C@H]2O)[C@H]1OC,"activity, negative = cell killing",[1]; [9],18.5%
same,"activity, negative = cell killing",[1]; [10],-16.2%
same,"activity, negative = cell killing",[1]; [11],-1.85%
same,"activity, negative = cell killing",[1]; [12],-24.3%
same,Potency,[2],inactive
C=C1CC[C@@H]2[C@](C)(CO)[C@H](O)CC[C@@]2(C)[C@@H]1C/C=C1/C(=O)OC[C@H]1O,Potency,[2],25.1 µM (active)
C/C1=C2N=C(/C=C3N=C(/C(C)=C4\[N-][C@@](C)([C@@H]5N=C1[C@](C)(CCC(=O)NCC(C)OP(=O)(O)O[C@H]1[C@@H](O)[C@@H](n6cnc7cc(C)c(C)cc76)O[C@@H]1CO)[C@H]5CC(N)=O)[C@@](C)(CC(N)=O)[C@@H]4CCC(N)=O)[C@@](C)(CC(N)=O)[C@@H]\3CCC(N)=O)C(C)(C)[C@@H]/2CCC(N)=O.CC(=O)O.[Co] (some centres not stated),"activity, negative = cell killing",[1]; [5],-15.2%
same,"activity, negative = cell killing",[1]; [6],-26.7%
same,"activity, negative = cell killing",[1]; [7],-29%
same,Potency,[2],inactive
Clc1cc(Cl)c(OCC#CI)cc1Cl,Potency,[2],inactive
CC[C@@H](C)CCCCC(=O)N[C@@H](CCNCS(=O)(=O)O)C(=O)N[C@H](C(=O)N[C@@H](CCNCS(=O)(=O)O)C(=O)N[C@H]1CCNC(=O)[C@H]([C@@H](C)O)NC(=O)[C@H](CCNCS(=O)(=O)O)NC(=O)[C@H](CCNCS(=O)(=O)O)NC(=O)[C@H](CC(C)C)NC(=O)[C@@H](CC(C)C)NC(=O)[C@H](CCNCS(=O)(=O)O)NC1=O)[C@@H](C)O (X3-[Dab(CH2SO3H)]T[Dab(CH2SO3H)][Dab][Dab(CH2SO3H)][dL]L[Dab(CH2SO3H)][Dab(CH2SO3H)]T; lactam 4-C),"activity, negative = cell killing",[1]; [5],-7.01%
same,"activity, negative = cell killing",[1]; [6],10.8%
same,"activity, negative = cell killing",[1]; [7],-16.2%
same,Potency,[2],inactive
